Several values for one entry are separate records, joined by “and”; a condition that tells them apart may be missing. Equal values may be shown once. Inconclusive results are not listed. Entries that show only a call come without a potency. A structure can be active in one record and inactive in another. Activity calls are given as the source filed them. Calls come from the whole dose curve; as a rule, active = well fitted curve in the direction sought with a large enough effect in the repeat runs; inconclusive = weak or mixed curves; inactive = no such curve, though single readings can be large; an effect the other way counts as inactive or inconclusive.
Legend:
[1] = A CellTox Green Cytotoxicity Assay to monitor cytotoxicity in HEK293 cells - 32 hour (AID 1224881); note: nearly all actives have a fitted effect of over 40% in size; note: potency is the fitted concentration of half-maximal effect
How it was run: (§1)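 Fluorescence intensity, read at 0, 8, 16, 24, 32 and 40 h of compound treatment, reflected dye binding to DNA of dead HEK293 cells; compounds (23 nL, DMSO) were added 5 h after plating cells with reagent.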

[2] = A CellTox Green Cytotoxicity Assay to monitor cytotoxicity in HepG2 cells - 0 hour (AID 1224882); note: nearly all actives have a fitted effect of over 35% in size
How it was run: (§2)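 Using 1536-well format, dye-containing HepG2 suspension was seeded, allowed 5 h at 37 C/5% CO2, dosed by pintool with compounds, positive and negative controls, and imaged for fluorescence across 40 h.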

[3] = A CellTox Green Cytotoxicity Assay to monitor cytotoxicity in HepG2 cells - 32 hour (AID 1224883); note: nearly all actives have a fitted effect of over 50% in size; note: potency is the fitted concentration of half-maximal effect
How it was run: as §2

[4] = qHTS RealTime-Glo MT Cell Viability Assay in HepG2 cells - 16 hour (AID 1224885); note: nearly all actives have a fitted effect of over 50% in size; note: potency is the fitted concentration of half-maximal effect
How it was run: (§3)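 Real-time, nonlytic viability: 600 HepG2 cells/well mixed with NanoLuc enzyme plus prosubstrate; 5 h settle, compound (DMSO) added by pintool; luminescence monitored over 40 h at 37 C.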

[5] = A CellTox Green Cytotoxicity Assay to monitor cytotoxicity in HEK293 cells - 16 hour (AID 1224888); note: nearly all actives have a fitted effect of over 35% in size; note: potency is the fitted concentration of half-maximal effect
How it was run: as §1

[6] = qHTS RealTime-Glo MT Cell Viability Assay in HepG2 cells - 0 hour (AID 1224889); note: nearly all actives have a fitted effect of over 50% in size
How it was run: as §3

[7] = A CellTox Green Cytotoxicity Assay to monitor cytotoxicity in HepG2 cells - 8 hour (AID 1224890); note: nearly all actives have a fitted effect of over 45% in size; note: potency is the fitted concentration of half-maximal effect
How it was run: as §2

[8] = qHTS RealTime-Glo MT Cell Viability Assay in HEK293 cells - 24 hour (AID 1224886); note: nearly all actives have a fitted effect of over 50% in size; note: potency is the fitted concentration of half-maximal effect
How it was run: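 Cells + reagent dispensed (600 cells/well, HEK293) → 5 h at 37 C/5% CO2 → 23 nL compound in DMSO pinned → 40 h at 37 C → luminescence read at 0, 8, 16, 24, 32, 40 h.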

[9] = qHTS RealTime-Glo MT Cell Viability Assay in HEK293 cells - 8 hour (AID 1224887); note: nearly all actives have a fitted effect of over 50% in size; note: potency is the fitted concentration of half-maximal effect
How it was run: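 Viable HEK293 cells reduce a cell-permeant prosubstrate; the product diffuses out and is consumed by NanoLuc in the medium to give light. Compounds went in after a 5 h incubation and plates were read over the treatment course.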

[10] = A CellTox Green Cytotoxicity Assay to monitor cytotoxicity in HEK293 cells - 8 hour (AID 1224884); note: nearly all actives have a fitted effect of over 35% in size; note: potency is the fitted concentration of half-maximal effect
How it was run: as §1

CCCCCCCCCCCCCCCS(=O)(=O)Oc1ccccc1
Potency [1]: inactive
Potency [2]: inactive
Potency [3]: inactive
Potency [4]: inactive
Potency [5]: inactive
Potency [6]: inactive
Potency [7]: inactive

Oc1ccc(N=Nc2ccccc2)cc1
Potency [1]: 44.2 µM (active)
Potency [2]: inactive
Potency [4]: inactive
Potency [8]: 17.6 µM (active)
Potency [9]: 19.8 µM (active)
Potency [6]: inactive
Potency [7]: inactive

CCCCC(CC)COC(=O)c1ccccc1C(=O)O (stereo unspecified)
Potency [1]: inactive
Potency [2]: inactive
Potency [3]: inactive
Potency [4]: inactive
Potency [9]: inactive
Potency [7]: inactive

S=c1[nH]c2ccccc2s1
Potency [1]: 49 µM (active)
Potency [4]: inactive
Potency [8]: inactive
Potency [9]: inactive

Cc1[nH]cnc1C[C@H]1CCc2c(C)c3ccccc3n2C1=O
Potency [1]: 47.8 µM (active)
Potency [2]: inactive
Potency [3]: 38 µM (active)
Potency [8]: 33.8 µM (active)
Potency [5]: inactive
Potency [6]: inactive

C=CC(=O)OCC(CO)(COC(=O)C=C)COC(=O)C=C
Potency [2]: inactive
Potency [3]: 9.81 µM (active)
Potency [10]: inactive
Potency [4]: 13.9 µM (active) and 11 µM (active)
Potency [8]: 4.91 µM (active)
Potency [9]: 6.19 µM (active) and inactive
Potency [5]: inactive
Potency [6]: inactive
Potency [7]: inactive

CCCCCCCC(=O)[O-].CCCCCCCC(=O)[O-].[Zn+2]
Potency [1]: inactive
Potency [3]: inactive
Potency [10]: inactive
Potency [4]: inactive
Potency [8]: inactive
Potency [9]: inactive
Potency [5]: inactive
Potency [6]: inactive
Potency [7]: inactive

CC(C)(C)c1ccc(C(=O)CCCN2CCC(OC(c3ccccc3)c3ccccc3)CC2)cc1
Potency [1]: 23.9 µM (active)
Potency [3]: 21.3 µM (active)
Potency [4]: 21.3 µM (active)
Potency [8]: 8.49 µM (active)
Potency [9]: 9.52 µM (active)
Potency [6]: inactive
Potency [7]: 23.9 µM (active)

Cc1ccc(O)c2ncccc12
Potency [2]: inactive
Potency [3]: 8.49 µM (active)
Potency [10]: inactive
Potency [4]: inactive
Potency [8]: inactive
Potency [9]: inactive
Potency [5]: inactive
Potency [6]: inactive
Potency [7]: inactive

COC(=O)c1cc(Cl)ccc1OC
Potency [2]: inactive
Potency [3]: inactive
Potency [10]: inactive
Potency [4]: inactive
Potency [8]: inactive
Potency [9]: inactive
Potency [5]: inactive
Potency [6]: inactive
Potency [7]: inactive

CCCC/C=C/CCCCO
Potency [1]: inactive
Potency [2]: inactive
Potency [10]: inactive
Potency [4]: inactive
Potency [8]: inactive
Potency [9]: inactive
Potency [5]: inactive
Potency [6]: inactive
Potency [7]: inactive

Oc1cc2ccccc2c2ccccc12
Potency [2]: inactive
Potency [3]: 11 µM (active)
Potency [10]: inactive
Potency [4]: 11 µM (active)
Potency [8]: 9.77 µM (active)
Potency [9]: 3.47 µM (active)
Potency [5]: inactive
Potency [6]: inactive
Potency [7]: inactive

CCOc1nc2cccc(C(=O)OC(C)OC(=O)OC3CCCCC3)c2n1Cc1ccc(-c2ccccc2-c2nn[nH]n2)cc1 (stereo unspecified)
Potency [1]: 30.9 µM (active)
Potency [3]: 43.6 µM (active)
Potency [8]: 9.76 µM (active)
Potency [9]: 8.7 µM (active)

Cc1c(C)c2c(c(C)c1OC(=O)CCC(=O)O)CC[C@@](C)(CCC[C@H](C)CCC[C@H](C)CCCC(C)C)O2
Potency [1]: inactive
Potency [2]: inactive
Potency [10]: inactive
Potency [4]: inactive
Potency [9]: inactive
Potency [5]: inactive
Potency [7]: inactive

CCCC(C)c1ccccc1O (stereo unspecified)
Potency [1]: 49 µM (active)
Potency [2]: inactive
Potency [10]: inactive
Potency [4]: inactive
Potency [8]: inactive
Potency [9]: inactive
Potency [6]: inactive

Cc1cc2c(cc1C(F)(F)F)N(C(=O)Nc1ccc(Oc3cccnc3C)nc1)CC2
Potency [1]: inactive
Potency [2]: inactive
Potency [10]: inactive
Potency [4]: inactive
Potency [9]: inactive
Potency [5]: inactive
Potency [7]: inactive

C[C@H](CCC(=O)O)[C@H]1CC[C@H]2[C@@H]3CC[C@@H]4C[C@H](O)CC[C@]4(C)[C@H]3CC[C@]12C
Potency [1]: inactive
Potency [2]: inactive
Potency [10]: inactive
Potency [4]: inactive
Potency [8]: inactive
Potency [9]: inactive
Potency [5]: inactive
Potency [6]: inactive
Potency [7]: inactive

CC(C)(C)CC(C)(C)c1ccc(O)c(Cc2ccc(Cl)cc2Cl)c1
Potency [1]: 23.9 µM (active)
Potency [2]: inactive
Potency [10]: inactive
Potency [8]: 23.9 µM (active)
Potency [9]: 23.9 µM (active)
Potency [6]: inactive

CC(=O)S[C@@H]1CC2=CC(=O)CC[C@]2(C)[C@H]2CC[C@@]3(C)[C@@H](CC[C@@]34CCC(=O)O4)[C@H]12
Potency [1]: inactive
Potency [2]: inactive
Potency [3]: 54.9 µM (active)
Potency [5]: inactive
Potency [6]: inactive
Potency [7]: inactive

COc1cccc2c1C(=O)c1c(O)c3c(c(O)c1C2=O)C[C@@](O)(C(=O)CO)C[C@@H]3O[C@H]1C[C@H](N)[C@H](O[C@@H]2CCCCO2)[C@H](C)O1
Potency [1]: inactive
Potency [3]: 1.69 µM (active)
Potency [10]: inactive
Potency [8]: 0.338 µM (active)
Potency [9]: inactive
Potency [5]: inactive
Potency [6]: inactive
Potency [7]: 23.9 µM (active)

CCCCCCCC/C=C/CCCCCCCC1=NCCN1CCO
Potency [2]: inactive
Potency [3]: 13.8 µM (active)
Potency [10]: 49 µM (active)
Potency [4]: 24.5 µM (active)
Potency [8]: 19.5 µM (active)
Potency [9]: 43.6 µM (active)
Potency [5]: 34.7 µM (active)
Potency [6]: inactive
Potency [7]: 49 µM (active)

Cc1nc(-c2ccc3c(c2)CCN(CCC2CCC(NC(=O)/C=C/c4ccc(F)cc4)CC2)CC3)no1 (stereo unspecified)
Potency [2]: inactive
Potency [3]: inactive
Potency [10]: inactive
Potency [4]: inactive
Potency [5]: inactive
Potency [6]: inactive
Potency [7]: inactive

— PubChem BioAssay (Tox21)
